Where “and” joins values, the source holds several entries; their conditions need not be identical. Identical values can stand only once. Out of some 290,000 compounds screened, about 27,000 (9.3%) were called active. What follows is part of a selection rich in actives, with near analogues and random picks from the rest. A number with no mark means an inactive call. Rule as the data show it: active = inhibition mostly above about 28% (no sharp cut-off); inactive = mostly below about 43%.

A short description of the assay: A qHTS for Small Molecule Inhibitors of Shiga Toxin. Also: 0% is about no effect. The note with it: Vero cells, Shiga toxin protein synthesis inhibition reporter; at 38.7 µM, active compounds read high.
Take `CCN(CC)CCN(C(=O)c1cc(Cl)sc1Cl)c1nc2cc3c(cc2s1)OCO3`: the inhibition is 6.7%. To `COc1ccc(CNC(=O)C2CCN(C(=O)c3ccco3)CC2)cc1` belongs -12.4%. In the case of `CC(=O)N1CCCc2cc(S(=O)(=O)N3CCCC(C(=O)N4CCN(c5cccc(Cl)c5)CC4)C3)ccc21` (stereo not given), the inhibition is -12.3%. `O=c1[nH]cccc1-c1nc2ccccc2n1Cc1ccc(Cl)cc1`: the inhibition was -20.4%. To `Cc1cc(C)nc(NC(=O)Nc2ccccc2C(F)(F)F)n1` belongs 59.8% (active). To `C=CCOc1nc2c(c(=O)n(C)c(=O)n2C)n1Cc1ccc(Cl)cc1Cl` belongs -1.49%. In the case of `CCCc1nn(C)c2c(=O)[nH]c(-c3cc(S(N)(=O)=O)ccc3OCC)nc12`, the inhibition was -4.47%. On to `CCN1C(=NCC(C)C)N[C@@H](CCc2ccccc2)[C@H](C(=O)NCC(C)C)[C@H]1C`, for which the inhibition is -2.89% and 9.38%.

As for `Cc1cccc(N(CC(=O)Nc2ccc(-c3nc4ccc(C)cc4s3)cc2)S(C)(=O)=O)c1`, the inhibition is 146% (active). To `COc1cccc(-n2c(=S)sc3c(=O)n(-c4ccccc4C)c(SCC(=O)O)nc32)c1` belongs 20.4%; to `CCN1C(=NCc2ccc(OC)cc2)N[C@@H](CCc2ccccc2)[C@H](C(=O)NCc2ccc(OC)cc2)[C@H]1C`, 2.67% and -2.62%; to `CCOc1cccc(C(=O)Nc2cnn(Cc3ccccc3)c2)c1`, 17.4%. With `COc1ccc(N(C(=O)CNC(=O)c2ccco2)C(C(=O)NCC2CCCO2)c2ccccc2)cc1Cl` (stereo not given) the figure was 15.8%; with `O=C(/C=C/NCc1ccc(F)cc1)c1ccccc1`, 61.7% (active). To `CCOc1ccc2[nH]c3nc(SCC(=O)NC4CCCC4)nnc3c2c1` belongs -5.52%; to `CCOc1ccc(S(=O)(=O)Nc2ccc(OC)nc2)cc1`, 33.9%. Regarding `COC(=O)c1ccc(NC(=O)CSc2nc(N)c(NC(=O)c3ccc(Br)o3)c(=O)[nH]2)cc1`, the inhibition was -12.8%. With `O=C(c1cc(S(=O)(=O)N2CCOCC2)ccc1Cl)N1CCOCC1` the figure was -6.61%. With `O=C(Cc1cccs1)NCc1cccc(C(F)(F)F)c1` the figure was 61.9% (active); with `COc1ccc(CSc2nnnn2-c2ccc(C(=O)O)cc2)cc1`, -2.72%; with `COc1ccc(Cc2nnc(SCC(=O)Nc3ccc(C)c(C)c3)o2)cc1OC`, -3.66%. With `Cc1nc(C)c(C(=O)Nc2ccc(C)c(F)c2)o1`, the inhibition is 0.239%. As to `Cc1ccc(/C=N/NC(=O)C2=NNC(c3ccccc3)(c3ccccc3)C2)c(O)c1`, the inhibition is 33.7%.

`COc1cccc(-c2cccc(NC(=O)C3CCN(C4CCC4)CC3)c2)c1`: the inhibition was -10.9%. As to `COc1ccc(CNC(=O)c2nnn(CC(=O)Nc3cc(C)cc(C)c3)c2N)cc1`, the inhibition was -9.11%. With `O=C(Oc1ccc([N+](=O)[O-])cc1)c1ccc2ccccc2n1` the figure was -35.6% (active). With `O=C(O)c1ccc(NC(=O)c2cn(-c3ccccc3)nc2-c2ccc(Cl)cc2)cc1`, the inhibition is 24.5%. Take `Cc1ncc(CC(=O)n2cc(C(=O)c3cc(Cl)ccc3O)cn2)s1`: the inhibition was 8.82%. With `CCOc1ccc(C(C(=O)NCCOC)N(CCOC)C(=O)CCC(=O)Nc2ccccn2)cc1` (stereo not given) the figure was -13.1%.

Turning to `Cc1cccc(-c2c(NC(=O)c3ccco3)oc3ccc(Cl)cc3c2=O)c1`, the inhibition is 20.5%. With `CCc1c(C)sc(NC(=O)c2cccs2)c1C(N)=O` the figure was 107% (active); with `O=S(=O)(NC1CCCCC1N1CCCCC1)c1ccc(Cl)cc1` (stereo not given), -21.5%. With `Cc1cccc(NC(=S)Nc2ccc3cn[nH]c3c2)c1` the figure was -14.2%. On to `Brc1ccc(-c2n(-c3ccccn3)c3ccccc3[n+]2-c2ccccn2)cc1`, for which the inhibition is 12.9%. On to `Oc1ccccc1N1CCN(C(=S)NCc2ccccc2)CC1`, for which the inhibition was 76.8% (active). To `Cc1ccc(COc2ccc(C(=O)NN)cc2)cc1` belongs 30.5%. To `COC(=O)c1sccc1NC(=O)c1cc(OC)c(OC)c(OC)c1` belongs 14.1%. As for `O=C(C1CCCO1)N1CCN(C(=S)Nc2cccc(Cl)c2)CC1` (stereo not given), the inhibition was -2.49%. With `Cc1ccc(NC(=O)c2ccc(Oc3ncccn3)cc2)cc1` the figure was 54.9% (active); with `COc1cccc(N(CC(=O)NC2CCCC2)C(=O)Cn2nnc(-c3ccc(C)o3)n2)c1`, 5.05%. As to `O=C(NC(=S)Nc1ccccc1C(=O)O)c1ccc(-c2ccc(Br)cc2)o1`, the inhibition is 125% (active). With `CCCCNC(=O)c1cn(CC)c2cc(N3CCN(C(=O)c4ccco4)CC3)c(F)cc2c1=O` the figure was -7.36%. With `O=C(NCc1ccccc1)C(c1ccccc1)N(C(=O)c1csnn1)c1ccc(F)cc1` (stereo not given), the inhibition is -3.73%. Turning to `Cc1cc(Cl)c(S(=O)(=O)NCC2CCCO2)cc1OCC(N)=O` (stereo not given), the inhibition was -1.08%.

Consider `Cc1nccn1CCCNC(=O)CC1C(=O)NCCN1Cc1ccc(Cl)c(F)c1` (stereo not given), for which the inhibition was -1.1%. With `COC(=O)c1ccc(C(=O)OC)c(NC(=S)N2CCCCC2)c1`, the inhibition was 12.8%. To `CCN(CC)S(=O)(=O)c1ccc(Cl)c(C(=O)NCCN2CCOCC2)c1` belongs -6.97%.

Consider `O=C(CNC(=O)OCc1ccccc1)NC1CCCCNC1=O` (stereo not given), for which the inhibition was -7.21%. Turning to `COc1ccc(S(=O)(=O)/N=C2\C=C(NS(=O)(=O)c3ccccc3)C(=O)c3ccccc32)cc1`, the inhibition was 61.3% (active).

Take `CCC(C)(C)n1nnnc1C(c1ccc(OC)c(OC)c1)N1CCN(C(=O)c2ccco2)CC1` (stereo not given): the inhibition was -11.9%. With `CSc1cccc(NC(=O)CN2C(=O)COc3ccc(S(=O)(=O)N4CCOCC4)cc32)c1` the figure was 10.9%. With `COc1ccc(C2=Nc3cc(C)ccc3OC2)cc1` the figure was 94% (active); with `O=C(NC1CC1)c1ccc(-c2ccccc2)cc1`, 97.2% (active). With `Cc1cccc(CCNC(=O)Cn2ncc3c([nH]c4ccc(C)cc43)c2=O)c1` the figure was 15.3%; with `O=C(Nc1cccc(-c2nc3ncccc3o2)c1)c1ccco1`, 1.9%; with `CCc1ccccc1NC(=O)NCCN1CCCCC1`, -9.72%. Consider `COc1ccc(CNC(=O)CSc2n[nH]c(N)n2)cc1OC`, for which the inhibition was 0.155%.

Turning to `CCOc1ccc(C2NC(=S)NC3=C2CCc2ccccc23)cc1` (stereo not given), the inhibition is 50.5% (active). To `Cc1cc(C)cc(N(CC(=O)NC2CCCC2)C(=O)CCC(=O)Nc2nccs2)c1` belongs 20.2%; to `Cc1cc(C)c2c(=O)[nH]c(SCC(=O)Nc3ccc(Br)cc3)nc2n1`, 3.52%.

The values above are taken from PubChem BioAssay AID2315 (National Center for Advancing Translational Sciences (NCATS), 2010).
